Experimental findings from ChEMBL document CHEMBL4513216, “Probing the Open Global Health Chemical Diversity Library for Multistage-Active Starting Points for Next-Generation Antimalarials” (ACS Infect Dis, 2020) are described below.

About 8,600 (12%) of roughly 69,000 compounds showed an effect of 50% or more. The full list was thinned out, with strong results kept by preference.

The test deals with Plasmodium berghei. Put plainly: Screen against P. berghei liver stage (PbLuc), transformed with Luciferase, at 10uM. It counts as functional, HepG2. The settings on record: tested at 10 uM.
For the compound `CN(C)C(=O)c1cc(-c2ccccc2)[nH]n1`, the INHIBITION is given as -35%.
The figure for `COc1cccc(-c2nc3c([nH]2)CC(C)(C)CNC3=O)c1OC` is 30.7%; for `O=C(c1cnc2ccccc2c1)N1CCCC(O)(CN2CCCC2)C1` (stereo not given) it is 16.2%.
The figure for `CCCN1CCCn2c(nc(CNC(=O)c3ccsc3)cc2=O)C1` is 18.5%; for `c1ccc(CCN2CCCC2c2cccc(Nc3nccs3)n2)cc1` (stereo not given) it is 69.2%; for `CC(C)N(C)S(=O)(=O)N(C)Cc1ccc2c(c1)OCCO2` it is -10.1%.
On to `COCCN1CCC(CNC(=O)C2(c3ccc(Br)cc3)CCCC2)C1` (stereo not given), for which the INHIBITION was found to be 52.5%.
The figure for `Cc1c(C(=O)N2CCC3(CCC(=O)N(CCN(C)C)C3)CC2)ccn1C` is 34%.
For `Cc1occc1C(=O)N1CC[C@H]2C[C@@H](c3nnc(C4CC4)o3)O[C@@H]2C1`, the INHIBITION was 68.4%.
The figure for `CNC(=O)[C@@H]1C[C@@H](NC(=O)CCCc2cccs2)CN1C1CCOCC1` is 10.4%.
The figure for `CCNc1cc2c(nn1)CCN(C(=O)c1cc(C)no1)C2` is 40%; for `O=C(c1cnc(-c2ccco2)s1)N1CCOc2ncccc21` it is -40.6%.
For the compound `CCOc1ncccc1NC(=O)C1CCS(=O)(=O)C1` (stereo not given), the INHIBITION was found to be 11.9%.
With `O=C1CC(c2ccncc2)c2c(sc3c2CCCC3)N1` (stereo not given), the INHIBITION stood at 20.4%.
Consider `COc1cccc(-n2nnc(C(=O)N3CCC(C(N)=O)CC3)c2C)c1`, for which the INHIBITION is listed as 13.115%.
Consider `CS(=O)(=O)NCC1CCCN(C(=O)c2ccc(Cl)o2)C1` (stereo not given), for which the INHIBITION was 15%.
The figure for `Cc1cnn(CC2CN(c3nnc(C)c(C)c3C#N)CCO2)c1` (stereo not given) is 15.635%.
The same measure for `CC(C)n1c(=O)[nH]c2cn(-c3ccc(Br)cc3)c(=O)n21`: -17.3%.
The figure for `O=C(c1cnccn1)N1CC[C@H]2[C@H]1CCN2S(=O)(=O)C1CC1` is 71%; for `O=C(CN(CC(O)c1ccc(F)cc1)C1CC1)NC(C1CC1)C1CC1` (stereo not given) it is 45.7%.
For the compound `CC1N(CC2CC2)C(=O)COC12CCN(C(=O)c1cccs1)CC2` (stereo not given), the INHIBITION is listed as 74.8%.
The figure for `O=C1N(Cc2cccc(F)c2)CCC12CCCN(c1ncc(F)cn1)C2` (stereo not given) is 8.66%; for `CCc1nc(C2CCCN2Cc2nnc(CC)o2)no1` (stereo not given) it is -0.219%; for `Cc1cc(C2CCCN(C(=O)c3ccc(Cl)o3)C2)n[nH]1` (stereo not given) it is 42.9%.
In the case of `COc1ccsc1C(=O)NC1CCN(c2ccc(C#N)cc2)CC1`, the INHIBITION worked out at 52.6%.
The figure for `CCc1cnc(CNC(=O)NCCCO)s1` is -25.6%; for `Cc1ccc(C)c(-n2ncc(NC(=O)NC3(C)CCOC3)c2C)c1` (stereo not given) it is 33.2%; for `COCCc1nnc(NC(=O)CSCc2ccccc2)o1` it is 2.84%.
Regarding `NC(=O)C1CCN(c2nc3nccc(-c4ccccn4)c3c(=O)[nH]2)CC1`, the INHIBITION came to 2.37%.
The same measure for `C[C@H](O)CNc1cc(-c2ccccc2)ncn1`: 26.3%; for `CCCN(CC(=O)OC)S(=O)(=O)c1cnc2c(c1)c(C)nn2C`: 57.6%; for `Cc1ccc(C(=O)NCC2(O)CCOCC2)cc1Br`: -65.5%.
On to `CC(=O)N1CC(=O)N(c2cnn(C)c2)CC12CCN(Cc1cccs1)C2` (stereo not given), for which the INHIBITION is 6.27%.
Regarding `COCCC(=O)N1CCC(C(=O)c2cc(C)cnc2N)CC1`, the INHIBITION was found to be -26.2%.
The figure for `CCC(O)CN1CCN(C(=O)c2cccc3[nH]ncc23)CC1` (stereo not given) is -29.8%.
The figure for `NC1CC(C(F)(F)F)=NC=C1c1ccccc1` (stereo not given) is 4.08%.
As to `CCc1cc(=O)n(CCNC(=O)Nc2ccc(OC(F)(F)F)cc2)cn1`, the INHIBITION stood at 28%.
The figure for `O=C1NCCN1C1CCN(Cc2nc(-c3ccc(F)cc3)no2)CC1` is 93.6%; for `COc1ccc(CCN2CC(NCc3ncc[nH]3)CC2=O)cc1` (stereo not given) it is -5.19%.
As for `CN(C)[C@H]1CN(C(=O)c2ccc3sc4c(c3c2)CCNC4=O)C[C@@H]1O`, the INHIBITION came out at -26%.
The figure for `Cn1cc(CN2CCCN(C(=O)c3cc[nH]n3)CC2)cn1` is 23.2%; for `COCC1CN(Cc2ccncc2)Cc2nn(C)cc21` (stereo not given) it is -5.05%; for `FC(F)(F)c1ccc2nc([C@H]3CCN(C4CCCCC4)C3)[nH]c2c1` it is 73.7%.
For the compound `Cc1cccc(C2(CNC(C)c3nnc(C)o3)CCCC2)c1` (stereo not given), the INHIBITION is given as -10.2%.
In the case of `Cc1ccc(CNC(c2ccccc2)c2nccn2C)cc1` (stereo not given), the INHIBITION is listed as 33.6%.
The same measure for `CC(C)N1CCOCC2(CCCN(C(=O)c3cncn3C)C2)C1` (stereo not given): 76.3%.
The figure for `CCC(=O)N1CCN(S(=O)(=O)c2cccc(F)c2)[C@H]2CS(=O)(=O)C[C@H]21` is 32.2%; for `O=C1CCOC[C@]2(CN(Cc3ccccc3)C[C@H]2c2ccccc2)N1` it is 37.1%; for `Cc1nsc(N2CCN(CC(=O)NCc3cccnc3)CC2)n1` it is -101%.
The same measure for `CCCn1cc2c(C(F)F)cc(SCC(=O)O)nc2n1`: 32.3%; for `O=C(c1cnccn1)N1CCC2(CC1)CCN(Cc1ccccn1)C2=O`: 53.2%.
On to `O=S(=O)(c1cccnc1)N1C[C@H]2CC[C@@H](C1)N(Cc1ccccn1)C2`, for which the INHIBITION is 31.7%.
In the case of `O=C(CO)N1CCC(CCc2ccnc(Nc3cnccn3)c2)CC1`, the INHIBITION was 36%.
The same measure for `CCCc1cnc(C)nc1N1CCC(F)(F)CC1`: -40.6%; for `O=C(NCc1cccnc1)[C@@H]1CC[C@@H]2[C@@H](CCN2c2ncc(F)cn2)O1`: 73%; for `O=C1CN(C(=O)C2CN(c3cccc(Cl)c3)CCO2)CCN1` (stereo not given): 3.46%.
The same measure for `CCc1cc(N2CC(N3CCCCC3C)C2)n2nccc2n1` (stereo not given): 12.8%; for `CNc1[nH]nc(N)c1NC(=O)c1ccccc1`: 17.6%.
In the case of `c1cc(CNc2ncc(-c3cnccn3)c(C3CC3)n2)ccn1`, the INHIBITION came out at 75.9%.
The figure for `Cc1noc(CN2CCN(c3cncc(Cl)n3)CC2)n1` is 5.05%.
